# CF NFkB inh – inhibitors of PAF-induced NF-kB signaling, primary screen, cell-based, GFP fluorescence, uHTS; KKLEB NF-kB-GFP reporter, GFP fluorescence overnight; inhibition, % at 5 µM; hit rate 0.86% among 360,000;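 active = at least 50% inhibition at 5 µM, scaled per plate between neutral and stimulator controls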;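 note: PAF is a Pseudomonas aeruginosa culture filtrate used as stimulus; plate controls were PAF-stimulated DMSO wells for no effect and unstimulated DMSO wells for full effect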
# Shn3 3UTR inh – reduction of Shn3 3'UTR firefly luciferase signal, primary screen, Schnurri-3 inhibitor project, cell-based, Clone20 osteoblasts, set 2. Clone20 osteoblast Shn3 3'UTR firefly luciferase, 24 h. inhibition, % at 12.5 µM. hit rate 0.52% among 360,000;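 active = mean inhibition of at least 75% with every replicate also reaching 75%; inconclusive = mean inhibition at least 75% but some replicate below; inactive = mean inhibition below 75%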;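 note: 0% = median of neutral control wells and 100% = pilot-screen positive control compound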
# HIF-2a block – HIF-2a reporter inhibitors, primary screen, luminescence, 786-0 RCC cells | inhibition, % at 18.8 µM | hit rate 0.72% among 360,000 | 786-0 RCC cells HIF-2a reporter, luciferase luminescence, overnight;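 active = inhibition of the luminescence signal of 40% or more relative to plate controls, in a single-dose primary screen at 18.75 µM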
# Peg3 promoter – Peg3 promoter-driven luciferase inhibitors, primary screen, cell-based, HeLa, luciferase luminescence | inhibition, % at 20 µM | AID 588405, 2011 | hit rate 1.7% among 360,000 | HeLa PEG-Prom luciferase reporter, overnight;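 active = inhibition of at least 50% at 20 µM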
# TRPM1 prom inh – inhibitors of MITF-dependent TRPM1 promoter reporter, primary screen, cell-based, SK-MEL-5, single point, luciferase | SK-MEL-5 TRPM1 promoter luciferase, 24 h | inhibition, % at 12.5 µM | hit rate 0.83% among 330,000 | AID 488899, 2010;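 active = mean inhibition across replicates of 60% or more, whatever share of single replicates reaches that level; inconclusive = some that reach 60%, reason not given; inactive = mean inhibition across replicates below 60%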
# KKLEB cytotox – cytotoxicity in KKLEB CF airway cells, primary screen, cytotoxicity control for CF NF-kB inhibitor project, cell-based, uHTS, fluorescence assay plates; activity change (cytotoxicity), % at 5 µM; AID 602141, 2011; hit rate 0.36% among 360,000; KKLEB CF airway cells viability, ATPlite luminescence, overnight; hits give low values; cells stimulated with P. aeruginosa culture filtrate;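 active = corrected activity change at or below -50% at 5 µM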
# Active calls of the source: *; ? = inconclusive; . = no result shown. Compounds with a hit are over-represented: about 2.7% of the library has one in this group of screens.
SMILES,CF NFkB inh,Shn3 3UTR inh,HIF-2a block,Peg3 promoter,TRPM1 prom inh,KKLEB cytotox
Cc1ccc(S(=O)(=O)NCC(c2cccnc2)N2CCc3ccccc32)cc1 (configuration not stated),-12,7,20,2,6,7
O=C(O)c1ccc(/C=N/NC(=O)c2ccc(NS(=O)(=O)c3cccs3)cc2)cc1,31,-22,14,-1,2,6
COc1cc(CN2CCC(C(=O)NC(c3ccc(-c4ccccc4)cc3)c3cnccn3)CC2)cc(OC)c1 (configuration not stated),-38,-3,-17,20,.,11
COc1ccc(/C=N/Nc2cc(C)nc3c(C)cccc23)cc1,-58,-4,-14,111*,79*,-5
COc1cc(/C=C2\CC/C(=C\c3cc(OC)c(O)c(OC)c3)C2=O)cc(OC)c1O,62*,34,-30,105*,68*,-44
COc1ccc(C)cc1Nc1n[n+](-c2ccccc2)c(-c2c(OC)ccc3ccccc23)s1,38,74,-26,56*,66*,-6
Cc1cn(-c2cc(C(=O)Nc3ccc(C)c(NC(=O)N4CCNC4=O)c3)cc(C(F)(F)F)c2)cn1,32,4,9,8,1,-9
CCOc1cc(N2CCOCC2)c(OCC)cc1NC(=O)COC(=O)c1ccc(Cl)nc1,-14,-32,7,1,10,20
NS(=O)(=O)c1ccc(N=Nc2ccc(O)c3ncccc23)cc1,-11,78,-1,56*,33,6
CC(OC(=O)c1cccc(-n2cnnn2)c1)C(=O)NC1(C#N)CCCCC1 (configuration not stated),-12,-7,-3,7,2,2
COc1ccc(C(CCNCc2ccc(N(C)C)cc2)c2ccccc2OC)cc1 (configuration not stated),19,3,18,60*,0,-8
FC(F)(F)c1cccc(Oc2nc(-c3ccccc3)nnc2C(F)(F)F)c1,-3,-2,7,6,0,-3
C(=Cc1nc2ccccc2o1)c1ccc2c(c1)OCO2,-39,19,-3,-34,.,-42
COc1ccc(OC)c(-c2cc(C(=O)Nc3sc4c(c3C#N)CCC(C)C4)c3ccccc3n2)c1 (configuration not stated),38,-12,9,3,13,-52*
CCOC(=O)N1CCC(NC(=O)C2CCCN(Cc3nc(-c4cccc(C)c4)oc3C)C2)CC1 (configuration not stated),27,86*,21,22,72*,-7
CCCn1c(NC(=O)c2ccccc2)nc2ccccc21,-10,-7,-65,-41,5,-11
Cc1ccc(C(=O)Nc2cccc(C(F)(F)F)c2)cc1Nc1ncnc2nc[nH]c12,69*,51,26,38,.,8
CCCC(=O)NC(c1ccc(OC)c(OC)c1)c1cc(Cl)c2cccnc2c1O (configuration not stated),-2,88*,6,48,?,-5
CCOc1ccc(/C=C2\CCC(C3CCCC3)C2=O)cc1 (configuration not stated),-10,-43,-313,-312,-117,13
CCCCCCCCn1c2c(c(=N)c3ccccc31)CCC2,34,91*,4,86*,90*,-26
CCc1nnc2n1N=C(c1ccc(-c3cc(Cl)ccc3Cl)o1)CS2,-13,1,-6,63*,-24,-26
CC(=O)NC(Cc1cccc(C)c1)C(=O)NC1CCN(S(=O)(=O)c2ccccc2)CC1 (configuration not stated),10,4,1,10,2,-3
COc1ccc(CNCC(O)COc2cccc3c2OC(C)(C)C3)cc1 (configuration not stated),18,91*,5,13,1,12
c1ccc(-c2nnc(-c3ccccn3)nc2NC2CCCCC2)cc1,35,80,-27,37,74*,-15
C=CC(=O)N=c1sc2ccccc2n1-c1ccccc1,57*,10,-38,98*,51,-33
SMILES,CF NFkB inh,Shn3 3UTR inh,HIF-2a block,Peg3 promoter,TRPM1 prom inh,KKLEB cytotox
O=C(NCC(=O)c1ccccc1)OCc1ccc([N+](=O)[O-])cc1,2,1,-51,-44,-23,1
CSc1cccc(CN2CCC(Oc3ccc(C(=O)N4CCCCC4)cc3)CC2)c1,12,8,21,28,-9,5
CCCN1C/C(=C/c2ccc3c(c2)OCO3)C(=O)/C(=C/c2ccc3c(c2)OCO3)C1,-39,-10,89*,107*,84*,14
O=C(Cn1nc(-c2ccccc2)c2ccccc2c1=O)NCCO,7,-1,15,4,10,5
CCOC(=O)C(=Cc1ccc(-n2ccnc2)cc1)C(=O)OCC,71*,75,93*,107*,.,-9
CCn1nnnc1-c1ccc(OC)c(S(=O)(=O)Nc2ccccc2OC)c1,-14,-14,12,5,.,2
CN(C#N)c1nc(Cl)nc(Nc2cccc(Cl)c2)n1,15,-26,14,99*,8,-2
CCN(CC)C(=O)[C@H]1C[C@H](CC(=O)NCC23CC4CC(CC(C4)C2)C3)C(=O)N2CCc3c([nH]c4ccc(Cl)cc34)[C@]12C,25,22,-7,59*,12,-6
O=C(NCc1ccccc1)c1onc(CS(=O)(=O)c2ccccn2)c1C(=O)NCc1ccccc1,18,-13,31,26,2,-20
O=C(N/N=C/c1ccccn1)c1cc(-c2ccc(Cl)cc2)nc2ccccc12,-8,79,-11,-71,81*,-11
C[C@@H](N)C(=O)N[C@H]1CCC2C3CC=C4C[C@@H](O)CC[C@]4(C)C3CC[C@@]21C (some centres not stated),3,-5,7,-1,-13,1
COC1=C(C)C(=O)C2=C(C1=O)C1C3CC4=C(C(=O)C(OC)=C(C)C4=O)C(CNC(=O)C(C)=O)N3C(C#N)C(C2)N1C (configuration not stated),81*,94*,78*,101*,114*,-44
Oc1ccc(N=Nc2n[nH]c(-c3ccc(Br)cc3)n2)cc1,-13,-18,-95,86*,-10,33
COc1ccc(/C=C2/C(=O)ON=C2c2ccccc2)cc1OC,7,12,41*,31,28,-8
O=C(COc1ccc(F)cc1)NCCNC(=O)COc1ccc(F)cc1,-4,0,7,-6,-5,9
CC(C)Cn1c(N)c(C(=O)COC(=O)c2cnc(Cl)c(Cl)c2)c(=O)n(C)c1=O,8,-19,8,74*,23,-16
CCCc1ccc(-c2cc(C(=O)N/N=C/c3ccc([N+](=O)[O-])o3)c3ccccc3n2)cc1,-4,-10,-109,-121,51,-51*
COc1ccc2c(C)cc(SCC(=O)NC3CCCCC3)nc2c1,18,31,7,30,13,9

# Source: PubChem (several laboratories)
